High-throughput results deposited in PubChem by National Center for Advancing Translational Sciences (NCATS).
Cycloheximide cs: Cycloheximide Counterscreen for Small Molecule Inhibitors of Shiga Toxin | cell reporter, cycloheximide protein synthesis inhibition counterscreen | max response, % | 300,000 tested, 12% active | AID 2314, 2010; in the data active = max response mostly above about 13%, no sharp cut-off; inactive = mostly below about 14%; note: read at 38.3 µM for the half of the compounds with a filed dose; 0% is about no effect
Pf growth 96h: Primary qHTS for delayed death inhibitors of the malarial parasite plastid, 96 hour incubation; Potency, µM (titrated, usually from 28.7 µM), for inactives: top-dose activity change, negative = inhibition, most hits filed as inhibitors; P. falciparum luciferase reporter growth, 96 h; 320,000 tested, 6.9% active; AID 504834, 2011; note: potency is the fitted concentration of half-maximal effect; % is set by controls: 0 for no effect and ±100 for the full control effect
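Two parasite generations (96 h, 37 C, 5% CO2) of compound exposure in infected erythrocytes (0.05% parasitemia, 2% hematocrit). Luciferase-reporter P. falciparum; decreased luminescence indicates inhibited growth, aimed at apicoplast-acting delayed death.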
Shiga toxin inh: A qHTS for Small Molecule Inhibitors of Shiga Toxin; 290,000 tested, 9.2% active; AID 2315, 2010; inhibition, % at 38.7 µM; Vero cells, Shiga toxin protein synthesis inhibition reporter; in the data active = inhibition mostly above about 28%, no sharp cut-off; inactive = mostly below about 43%; note: 0% is about no effect
Pf growth 48h: Primary qHTS for delayed death inhibitors of the malarial parasite plastid, 48 hour incubation; P. falciparum luciferase growth in erythrocytes, 48 h; Potency, µM (titrated, usually from 28.7 µM), for the others: at the top dose activity change, negative = inhibition, hits mostly inhibitors; 310,000 tested, 5.9% active; AID 504832, 2011; note: potency is the fitted concentration of half-maximal effect; % is set by controls: 0 for no effect and ±100 for the full control effect
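Firefly luciferase activity from engineered P. falciparum reports growth; inhibitors lower the luminescent signal. Cultures contained 2% hematocrit erythrocytes at 0.1% final parasitemia.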
AMA1-RON2 inh: qHTS for Inhibitors of AMA1-RON; Towards Development of Antimalarial Drug Lead: Primary Screen | AID 720542, 2013 | Potency, µM (titrated, usually from 58.2 µM), inactives show at the highest dose activity change, negative = inhibition, usual class: inhibitors | 360,000 tested, 0.2% active | AlphaScreen AMA1-biotinylated RON2 peptide binding;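 note: potency is the fitted concentration of half-maximal effect; 0% = vehicle wells and -100% = peptide control; nearly all actives have a fitted effect of over 45% in size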
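AMA1 (3D7) with his tag at 25 nM final met compounds first, then biotinylated RON2 peptide at 25 nM; detection used donor plus acceptor beads, 10 µg/mL apiece, read by AlphaScreen after 30 min at room temperature.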
HCV inhibitor: qHTS Assay for Inhibitors of Hepatitis C Virus (HCV); Huh7.5.1 HCVcc-Cre infection, luciferase reporter, 44 h; Potency, µM (highest dose often 41.8 µM), for the others: at the top dose activity change, negative = inhibition, most hits filed as inhibitors; 340,000 tested, 3.4% active; note: potency is the fitted concentration of half-maximal effect; % is set by controls: 0 for no effect and ±100 for the full control effect
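Reporter virus HCVcc-Cre (~0.5 moi) infects cells exposed to compound; seeding density 1,000 cells/well with 4 h settling beforehand. Luminescence, 15 sec read, taken 44 h post-infection following a 15 min RT substrate incubation.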
Numbers without * were called inactive; [ ] = dose if it differs, or a comment. The list is not random: actives were taken first. Their share in the collection is about 21%. Unless noted, calls come from the whole dose curve; as a rule, active = well fitted curve in the direction sought with a large enough effect; inconclusive = small, poorly fitted or top-dose-only effect, or another doubt; inactive = no such curve, though single readings can be large; an effect the other way counts as inactive or inconclusive.

Results for CSc1ncccc1C(=O)OCC(=O)c1[nH]c(C)c(C(C)=O)c1C ?
Pf growth 96h: 42%; Pf growth 48h: -13%; AMA1-RON2 inh: -6%; HCV inhibitor: -24%

How did CCCC(=O)Nc1ccc(NC(=S)NC(=O)c2ccccc2[N+](=O)[O-])cc1 do in these assays?
Cycloheximide cs: -1; Pf growth 96h: inconclusive; Shiga toxin inh: -18; Pf growth 48h: 3%; AMA1-RON2 inh: 39%; HCV inhibitor: inconclusive

Results for COc1cc(/C=C/C(=O)c2c(O)cc(C)oc2=O)cc(OC)c1O ?
Cycloheximide cs: 1; Pf growth 96h: -14%; Shiga toxin inh: -4; AMA1-RON2 inh: -4%; HCV inhibitor: -28%

What do the screens show for `Cc1ccc(C2CN(C)C3(C(=O)Nc4ccccc43)C23COc2ccccc2C3=O)cc1` (configuration not stated)?
Cycloheximide cs: 1; Pf growth 96h: inconclusive; Shiga toxin inh: -14; Pf growth 48h: 15µM*; AMA1-RON2 inh: -18%; HCV inhibitor: 2%

What do the screens show for `CN1CCN(CC(=O)Nc2ccc(OCc3ccccc3)cc2)CC1`?
Cycloheximide cs: 36*; Pf growth 96h: 38%; Shiga toxin inh: 64

Results for CC/C(=C/c1sc2ccccc2[n+]1CC)SC ?
Cycloheximide cs: 2; Pf growth 96h: 1.7µM*; Shiga toxin inh: -15; Pf growth 48h: inconclusive; AMA1-RON2 inh: -8%; HCV inhibitor: inconclusive

Results for Cc1ccc(CNC(=O)C2CC(c3ccccc3[N+](=O)[O-])=NO2)cc1 (configuration not stated) ?
Cycloheximide cs: 13*; Pf growth 96h: 48%; Shiga toxin inh: -2; Pf growth 48h: 7%; AMA1-RON2 inh: 5%; HCV inhibitor: -3%

What do the screens show for `COc1ccc(S(=O)(=O)N2CCOC2CNC(=O)C(=O)NCCc2c[nH]c3ccccc23)cc1C` (configuration not stated)?
Cycloheximide cs: -3; Pf growth 96h: 9.3µM*; Shiga toxin inh: -18; Pf growth 48h: inconclusive; AMA1-RON2 inh: 0%; HCV inhibitor: 11µM*

What do the screens show for `Cc1[nH]ccc2c1[nH]c1cc(=O)ccc12`?
Cycloheximide cs: -7; Pf growth 96h: 10µM*; Shiga toxin inh: -16; Pf growth 48h: 13µM*; AMA1-RON2 inh: 5%; HCV inhibitor: -18%

Results for Cc1nc(C(F)(F)F)c(C(=O)N/N=C(\N)c2ccccn2)s1 ?
Cycloheximide cs: 8; Pf growth 96h: inconclusive; Shiga toxin inh: 12; Pf growth 48h: inconclusive; AMA1-RON2 inh: -52%; HCV inhibitor: 13µM*

What do the screens show for `CCOC(=O)C1CCN(c2ncnc3c2cnn3C)CC1`?
Cycloheximide cs: -2; Pf growth 96h: 128%; Shiga toxin inh: -3; Pf growth 48h: 8%; AMA1-RON2 inh: 45%; HCV inhibitor: 18%

Results for COc1ccc(C(=O)NCC(=O)N2CCN(C(=O)c3ccco3)CC2)cc1 ?
Cycloheximide cs: -3; Pf growth 96h: 74%; Shiga toxin inh: -3; Pf growth 48h: 54%; AMA1-RON2 inh: 21%; HCV inhibitor: 8%

What do the screens show for `CC(O)CNC(=O)Cc1cc(=O)[nH]c(=O)[nH]1` (configuration not stated)?
Cycloheximide cs: -2; Pf growth 96h: 43%; Shiga toxin inh: 12; Pf growth 48h: 15%; AMA1-RON2 inh: -1%; HCV inhibitor: 22%

Results for CNS(=O)(=O)c1cc(S(=O)(=O)NC)c2cccc3c2c1NC3=O ?
Cycloheximide cs: -4; Pf growth 96h: 65%; Shiga toxin inh: -8; Pf growth 48h: 22%; AMA1-RON2 inh: 4%; HCV inhibitor: -4%

Results for Cc1ccc(CNCc2cc3c(C(C)(C)C)nn(-c4ccccc4)c3[nH]c2=O)cc1 ?
Cycloheximide cs: 10; Shiga toxin inh: 24; Pf growth 48h: 0.37µM*; AMA1-RON2 inh: 11%; HCV inhibitor: 10µM*

Results for COc1cc(CNCc2ccc(OC)c(OC)c2OC)cc(OC)c1 ?
Cycloheximide cs: -4; Pf growth 96h: 11%; Shiga toxin inh: -4; Pf growth 48h: 3%; AMA1-RON2 inh: -3%; HCV inhibitor: 10µM*

How did Cc1cc2c(C)nc(N/N=C/c3ccc([N+](=O)[O-])cc3)nc2o1 do in these assays?
Cycloheximide cs: -6; Pf growth 96h: inconclusive; Shiga toxin inh: -6; Pf growth 48h: 17%; AMA1-RON2 inh: -9%; HCV inhibitor: 8%

Results for Cc1cc(NC(=O)COc2cccc3cccnc23)no1 ?
Cycloheximide cs: 33*; Pf growth 96h: -21%; Shiga toxin inh: active; Pf growth 48h: inconclusive; HCV inhibitor: -12%

Results for CC(C)OP(=O)(c1ccc(N(C)C)cc1)C(Nc1ccccc1)c1ccccc1 (configuration not stated) ?
Cycloheximide cs: -2; Pf growth 96h: inconclusive; Shiga toxin inh: -5; Pf growth 48h: 8.3µM*; AMA1-RON2 inh: inconclusive; HCV inhibitor: -27%

What do the screens show for `O=C(Nc1ccc2c(c1)C(=O)N(C1CCCCC1)C2=O)C1CCCO1` (configuration not stated)?
Cycloheximide cs: 9.6*; Pf growth 96h: 2%; Shiga toxin inh: 17; Pf growth 48h: 9%; AMA1-RON2 inh: -9%; HCV inhibitor: -15%

How did COCCN(C(=O)Nc1ccc(F)cc1F)c1nc2ccccc2s1 do in these assays?
Cycloheximide cs: 34*; Pf growth 96h: -4%; Shiga toxin inh: 48*; Pf growth 48h: 83%; AMA1-RON2 inh: 32%; HCV inhibitor: -2%

What do the screens show for `CN(C)CCn1c(SCc2ccccc2C#N)nc2c(sc3ccccc32)c1=O`?
Cycloheximide cs: 11; Pf growth 96h: 6.6µM*; Shiga toxin inh: 38; Pf growth 48h: inconclusive; AMA1-RON2 inh: -5%; HCV inhibitor: -8%

What do the screens show for `CCCCN(C)C(=O)c1sc(=O)n(Cc2c(C)cccc2C)c1C`?
AMA1-RON2 inh: -4%

What do the screens show for `COc1ccc(CN2C(=O)C(CC(=O)NC3CCCC3)CC(C(=O)N3CCOCC3)=C2C)cc1` (configuration not stated)?
AMA1-RON2 inh: 5%

What do the screens show for `COc1cc(/C=N/NC(=O)c2nnn(-c3nonc3N)c2C)ccc1OCc1ccc(Cl)cc1`?
AMA1-RON2 inh: -6%

How did COC(=O)C1=C(c2ccc(F)cc2F)C[C@@H]2CC[C@H]1N2C(=O)NCCOc1ccccc1Cl do in these assays?
Pf growth 96h: 10µM*; Pf growth 48h: inconclusive; AMA1-RON2 inh: -4%; HCV inhibitor: inconclusive

How did Cc1cc(NC(=O)CSc2nc3c(sc4ccccc43)c(=O)n2CCc2ccccc2)n[nH]1 do in these assays?
Cycloheximide cs: -1; Pf growth 96h: inconclusive; Shiga toxin inh: 4; AMA1-RON2 inh: 6%; HCV inhibitor: -1%

Results for CCCS(=O)(=O)NC(=O)C1(C)CCCN(C(=O)c2cccc(Cl)c2)C1 (configuration not stated) ?
AMA1-RON2 inh: 2%
